± gives the standard deviation of the averaged measurements. Whole data set: some 33,000 sequences, median “E-score (rank enrichment, -0.5 to 0.5)” near -0.0068, cut for the highest 2% near 0.24. Only a selection was taken, and the highest values are over-represented in it overall.

The assay deals with muMax20 (Max(13-93) K31hArg/K57hArg, M65Nle). Kind of assay: PBM 8-mer E-score (E-score (rank enrichment, -0.5 to 0.5)); higher = stronger preferential binding. The method, then:
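Protein binding microarray (universal PBM chip covering all 10-mers in fixed probe flanks) with chemically synthesized human Max(13-93) bHLH-LZ analogs (not full-length Max) bearing noncanonical residues (hArg, Tha, Aib, Nle at 65) and aromatic Cys staples. Read-out per 8-mer (and its reverse complement): E-score (rank-based enrichment, -0.5 to 0.5) and Z-score of median probe intensity.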
Regarding CAAACCCA, the “PBM 8-mer E-score” value was found to be 0.212 ± 0.0064.

ACATAGCA: the “PBM 8-mer E-score” value was 0.272 ± 0.032.

Consider GATACGCC, for which the “PBM 8-mer E-score” value turned out to be -0.108 ± 0.043.

Turning to AACTATAA, the “PBM 8-mer E-score” value was 0.229 ± 0.044.

As for AATGCTGA, the “PBM 8-mer E-score” value is 0.088 ± 0.064.

Regarding AAAAGACA, the “PBM 8-mer E-score” value came to 0.237 ± 0.011.

With CCGGCCCG, the “PBM 8-mer E-score” value was determined as -0.259 ± 0.054.

Take CTATAGTA: the “PBM 8-mer E-score” value was 0.109 ± 0.0064.

With CACAGGCC, the “PBM 8-mer E-score” value is -0.118 ± 0.0028.

With TCTAAACA, the “PBM 8-mer E-score” value was 0.16 ± 0.033.

AACAATTG: the “PBM 8-mer E-score” value came out at 0.131 ± 0.0086.

Turning to CCAATTTA, the “PBM 8-mer E-score” value was 0.131 ± 0.034.

As for CTGGCCTC, the “PBM 8-mer E-score” value is -0.191 ± 0.03.

As for TATGATAA, the “PBM 8-mer E-score” value was 0.181 ± 0.063.

Turning to AGCACTCG, the “PBM 8-mer E-score” value came out at -0.199 ± 0.078.

For the sequence ACGTGGCA, the “PBM 8-mer E-score” value stood at 0.256 ± 0.033.

Regarding GCGGGCTA, the “PBM 8-mer E-score” value was -0.103 ± 0.02.

GGGTAATA: the “PBM 8-mer E-score” value is 0.117 ± 0.078.

As to CGTATTTA, the “PBM 8-mer E-score” value amounted to 0.248 ± 0.068.

In the case of ACTATTAC, the “PBM 8-mer E-score” value was 0.0842 ± 0.022.

Consider AGTGTGTA, for which the “PBM 8-mer E-score” value amounted to 0.121 ± 0.0059.

Regarding AAAAGCAG, the “PBM 8-mer E-score” value is -0.0145 ± 0.05.

On to GTAAAACA, for which the “PBM 8-mer E-score” value was 0.108 ± 0.0083.

For the sequence ACACATAA, the “PBM 8-mer E-score” value is 0.265 ± 0.041.

Take CTTAGTAA: the “PBM 8-mer E-score” value came to 0.0409 ± 0.1.

Consider GCCCACCC, for which the “PBM 8-mer E-score” value amounted to 0.294 ± 0.07.

Consider AAAATAAA, for which the “PBM 8-mer E-score” value is 0.116 ± 0.064.

For ATCCTCAT, the “PBM 8-mer E-score” value was -0.11 ± 0.076.

As for CCTACACG, the “PBM 8-mer E-score” value was 0.00955 ± 0.02.

For CAACAATG, the “PBM 8-mer E-score” value was found to be 0.137 ± 0.096.

GCCGCCCA: the “PBM 8-mer E-score” value is -0.267 ± 0.094.

AGCCGTTG: the “PBM 8-mer E-score” value came out at -0.0362 ± 0.068.

In the case of ACTATATC, the “PBM 8-mer E-score” value was found to be 0.273 ± 0.02.

As for GGACAGCC, the “PBM 8-mer E-score” value is -0.155 ± 0.053.

As to ACTTATAA, the “PBM 8-mer E-score” value came out at 0.0449 ± 0.25.

For the sequence ACAAAGAT, the “PBM 8-mer E-score” value came to 0.137 ± 0.027.

With GAGTGGAA, the “PBM 8-mer E-score” value worked out at -0.00431 ± 0.092.

AGCTGGGC: the “PBM 8-mer E-score” value came to -0.0998 ± 0.075.

With TATAACAA, the “PBM 8-mer E-score” value turned out to be 0.258 ± 0.015.

As for ATATTGAA, the “PBM 8-mer E-score” value was 0.161 ± 0.022.

In the case of AATGGATC, the “PBM 8-mer E-score” value is -0.167 ± 0.0063.

Turning to CATTAGAA, the “PBM 8-mer E-score” value turned out to be 0.0939 ± 0.015.

Consider ACCATGCA, for which the “PBM 8-mer E-score” value came to 0.28 ± 0.096.

For the sequence AAAACAAG, the “PBM 8-mer E-score” value was found to be 0.111 ± 0.034.

ATCTGACC: the “PBM 8-mer E-score” value is 0.00987 ± 0.008.

Regarding AATGCATA, the “PBM 8-mer E-score” value was 0.171 ± 0.09.

As to TCACATGA, the “PBM 8-mer E-score” value worked out at 0.173 ± 0.029.

ATCGCGCG: the “PBM 8-mer E-score” value is 0.0373 ± 0.16.

As for ACCGCTAC, the “PBM 8-mer E-score” value is -0.215 ± 0.034.

AAGAGCTA: the “PBM 8-mer E-score” value stood at 0.12 ± 0.045.

CAGCGGCG: the “PBM 8-mer E-score” value stood at -0.0966 ± 0.073.

With ATTCACAG, the “PBM 8-mer E-score” value was -0.0684 ± 0.13.

On to CGCTTCAC, for which the “PBM 8-mer E-score” value came to -0.106 ± 0.011.

For CTACATAC, the “PBM 8-mer E-score” value is 0.178 ± 0.042.

In the case of ATTTATTC, the “PBM 8-mer E-score” value came to 0.241 ± 0.046.

As to GTTATAAA, the “PBM 8-mer E-score” value is 0.239 ± 0.037.

ATAACATC: the “PBM 8-mer E-score” value was determined as 0.249 ± 0.13.

Take CTGTACAA: the “PBM 8-mer E-score” value was determined as 0.045 ± 0.052.

For the sequence ATTGGATA, the “PBM 8-mer E-score” value was -0.0183 ± 0.031.

Regarding TCCGCGCA, the “PBM 8-mer E-score” value is -0.113 ± 0.072.

Take CGTTATAA: the “PBM 8-mer E-score” value amounted to 0.133 ± 0.02.

Take ATAATATC: the “PBM 8-mer E-score” value was 0.257 ± 0.035.

Take ACGTGGAT: the “PBM 8-mer E-score” value was 0.342 ± 0.012.

For the sequence CGTGTGTA, the “PBM 8-mer E-score” value was 0.28 ± 0.017.

Consider ACACGTGG, for which the “PBM 8-mer E-score” value came to 0.446 ± 0.062.

For AGCGGCCC, the “PBM 8-mer E-score” value turned out to be -0.191 ± 0.026.

Turning to ACACATAT, the “PBM 8-mer E-score” value is 0.184 ± 0.053.

As for ATTAATTG, the “PBM 8-mer E-score” value is 0.136 ± 0.075.

Turning to AACATGTG, the “PBM 8-mer E-score” value was 0.353 ± 0.042.

As for ACAACAAA, the “PBM 8-mer E-score” value came to 0.163 ± 0.0084.

Consider CTATATTA, for which the “PBM 8-mer E-score” value came to 0.199 ± 0.042.

On to AGCCTGCA, for which the “PBM 8-mer E-score” value was determined as 0.0231 ± 0.12.

In the case of AAATAACA, the “PBM 8-mer E-score” value was 0.204 ± 0.018.

Regarding GACCGAGC, the “PBM 8-mer E-score” value was -0.276 ± 0.069.

Turning to AGCACGTC, the “PBM 8-mer E-score” value was found to be -0.139 ± 0.096.

For the sequence CGCAACAC, the “PBM 8-mer E-score” value was 0.0683 ± 0.035.

With ATATTCAC, the “PBM 8-mer E-score” value is 0.181 ± 0.12.

Take GTGGTAAC: the “PBM 8-mer E-score” value is 0.102 ± 0.049.

Regarding ATATTATA, the “PBM 8-mer E-score” value came out at 0.308 ± 0.012.

Regarding GTCTCTGA, the “PBM 8-mer E-score” value is -0.161 ± 0.093.

In the case of AACACGTG, the “PBM 8-mer E-score” value stood at 0.481 ± 0.017.

On to AACGTTGA, for which the “PBM 8-mer E-score” value is 0.212 ± 0.038.

CGTTACAC: the “PBM 8-mer E-score” value turned out to be -0.0405 ± 0.053.

For the sequence CACCGGCA, the “PBM 8-mer E-score” value is -0.12 ± 0.023.

On to ATATGCCG, for which the “PBM 8-mer E-score” value was 0.0671 ± 0.1.

TGTATTAA: the “PBM 8-mer E-score” value was 0.184 ± 0.096.

In the case of AATATAGT, the “PBM 8-mer E-score” value was 0.219 ± 0.013.

For the sequence CATATACA, the “PBM 8-mer E-score” value was 0.254 ± 0.031.

Values taken from the supplement of paper PMC12636033.
